Data published in PubChem BioAssay AID1159580 (chemical genetic matrix, 2015).
Screen size: about 5,500 compounds; about 2,000 (36%) were called active. Another 18% or so got no clear call; they are omitted. The list shows a part of the results. Unmarked numbers belong to inactive results. Cut-off read from the data, not from the text of the source: active = normalized growth mostly below about 0.91 (no sharp cut-off); inconclusive = no clear call, values can overlap the other calls; inactive = mostly above about 0.92.

Experiment: chemical genetic growth profiling, strain panel (AID 1159580);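 note: tested at 20 µM; growth read once vehicle control cultures reached saturation at 30 °C; 1 = growth at the plate median or of vehicle wells; lower values mean less growth of the strain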
Conditions: S. cerevisiae deletion strains, growth OD

## CC1=CC(=O)c2c(O)cccc2C1=O
Locus YAL021C, strain ccr4, stronger effect = lower value
  normalized growth: 0.0614 (active)
Locus YAL026C, strain drs2, stronger effect = lower value
  normalized growth: 0.0573 (active)
Locus YAL030W, strain snc1, stronger effect = lower value
  normalized growth: 0.0538 (active)
Locus YBL061C, strain skt5, stronger effect = lower value
  normalized growth: 0.0578 (active)
Locus YBR009C, strain hhf1, stronger effect = lower value
  normalized growth: 0.0566 (active)
Locus YBR023C, strain chs3, stronger effect = lower value
  normalized growth: 0.0593 (active)
Locus YBR171W, strain sec66, stronger effect = lower value
  normalized growth: 0.0747 (active)
Locus YBR231C, strain swc5, stronger effect = lower value
  normalized growth: 0.0608 (active)
Locus YBR279W, strain paf1, stronger effect = lower value
  normalized growth: 0.0613 (active)
Locus YCL011C, strain gbp2, stronger effect = lower value
  normalized growth: 0.053 (active)
Locus YCL016C, strain dcc1, stronger effect = lower value
  normalized growth: 0.0629 (active)
Locus YCL069W, strain vba3, stronger effect = lower value
  normalized growth: 0.058 (active)
Locus YCR088W, strain abp1, stronger effect = lower value
  normalized growth: 0.0593 (active)
Locus YDL005C, strain med2, stronger effect = lower value
  normalized growth: 0.0698 (active)
Locus YDL040C, strain nat1, stronger effect = lower value
  normalized growth: 0.073 (active)
Locus YDR001C, strain nth1, stronger effect = lower value
  normalized growth: 0.0551 (active)
Locus YDR069C, strain doa4, stronger effect = lower value
  normalized growth: 0.0589 (active)
Locus YDR137W, strain rgp1, stronger effect = lower value
  normalized growth: 0.103 (active)
Locus YDR159W, strain sac3, stronger effect = lower value
  normalized growth: 0.139 (active)
Locus YDR195W, strain ref2
  normalized growth: 0.132 (active)
Locus YDR297W, strain sur2, stronger effect = lower value
  normalized growth: 0.0527 (active)
Locus YDR334W, strain swr1, stronger effect = lower value
  normalized growth: 0.063 (active)
Locus YDR335W, strain msn5, stronger effect = lower value
  normalized growth: 0.0594 (active)
Locus YDR392W, strain spt3, stronger effect = lower value
  normalized growth: 0.0748 (active)
Locus YEL003W, strain gim4, stronger effect = lower value
  normalized growth: 0.0513 (active)
Locus YEL037C, strain rad23, stronger effect = lower value
  normalized growth: 0.0601 (active)
Locus YEL061C, strain CIN8 (second series), stronger effect = lower value
  normalized growth: 0.0564 (active)
Locus YER015W, strain faa2, stronger effect = lower value
  normalized growth: 0.0571 (active)
Locus YER016W, strain bim1, stronger effect = lower value
  normalized growth: 0.0586 (active)
Locus YER111C, strain swi4, stronger effect = lower value
  normalized growth: 0.71 (active)
Locus YER155C, strain BEM2 (second series), stronger effect = lower value
  normalized growth: 0.0832 (active)
Locus YFR010W, strain ubp6, stronger effect = lower value
  normalized growth: 0.0636 (active)
Locus YGL167C, strain pmr1, stronger effect = lower value
  normalized growth: 0.071 (active)
Locus YGL173C, strain kem1, stronger effect = lower value
  normalized growth: 0.0648 (active)
Locus YGL227W, strain vid30, stronger effect = lower value
  normalized growth: 0.0587 (active)
Locus YGL240W, strain doc1, stronger effect = lower value
  normalized growth: 0.0736 (active)
Locus YGL253W, strain hxk2, stronger effect = lower value
  normalized growth: 0.0519 (active)
Locus YHR013C, strain ard1, stronger effect = lower value
  normalized growth: 0.101 (active)
Locus YHR027C, strain rpn1, stronger effect = lower value
  normalized growth: 0.0589 (active)
Locus YHR030C, strain SLT2, stronger effect = lower value
  normalized growth: 0.108 (active)
Locus YHR079C, strain IRE1, stronger effect = lower value
  normalized growth: 0.123 (active)
Locus YHR142W, strain chs7, stronger effect = lower value
  normalized growth: 0.0661 (active)
Locus YJL092W, strain hpr5, stronger effect = lower value
  normalized growth: 0.061 (active)
Locus YJL095W, strain BCK1 (second series), stronger effect = lower value
  normalized growth: 0.0545 (active)
Locus YJL095W, strain BCK1, stronger effect = lower value
  normalized growth: 0.133 (active)
Locus YJL115W, strain asf1, stronger effect = lower value
  normalized growth: 0.0773 (active)
Locus YJL129C, strain trk1, stronger effect = lower value
  normalized growth: 0.653 (active)
Locus YJL154C, strain vps35, stronger effect = lower value
  normalized growth: 0.0541 (active)
Locus YJL164C, strain tpk1, stronger effect = lower value
  normalized growth: 0.0572 (active)
Locus YJL166W, strain qcr8, stronger effect = lower value
  normalized growth: 0.0557 (active)
Locus YJL187C, strain SWE1, stronger effect = lower value
  normalized growth: 0.0545 (active)
Locus YJR066W, strain TOR1, stronger effect = lower value
  normalized growth: 0.00113 (active)
Locus YKL160W, strain elf1, stronger effect = lower value
  normalized growth: 0.0646 (active)
Locus YKR026C, strain gcn3, stronger effect = lower value
  normalized growth: 0.0585 (active)
Locus YKR091W, strain srl3, stronger effect = lower value
  normalized growth: 0.0562 (active)
Locus YLL001W, strain dnm1, stronger effect = lower value
  normalized growth: 0.0574 (active)
Locus YLL026W, stronger effect = lower value
  normalized growth: 0.0541 (active)
Locus YLL041C, strain sdh2, stronger effect = lower value
  normalized growth: 0.0519 (active)
Locus YLR027C, strain aat2, stronger effect = lower value
  normalized growth: 0.0528 (active)
Locus YLR113W, strain HOG1, stronger effect = lower value
  normalized growth: 0.191 (active)
Locus YLR221C, strain rsa3, stronger effect = lower value
  normalized growth: 0.054 (active)
Locus YLR258W, strain gsy2, stronger effect = lower value
  normalized growth: 0.056 (active)
Locus YLR262C, strain YPT6 (second series), stronger effect = lower value
  normalized growth: 0.0717 (active)
Locus YLR320W, strain mms22, stronger effect = lower value
  normalized growth: 0.0755 (active)
Locus YLR342W, strain FKS1, stronger effect = lower value
  normalized growth: 0.0621 (active)
Locus YLR357W, strain rsc2, stronger effect = lower value
  normalized growth: 0.113 (active)
Locus YLR370C, strain arc18, stronger effect = lower value
  normalized growth: 0.0568 (active)
Locus YLR384C, strain iki3, stronger effect = lower value
  normalized growth: 0.0609 (active)
Locus YML120C, strain ndi1, stronger effect = lower value
  normalized growth: 0.0584 (active)
Locus YMR058W, strain fet3, stronger effect = lower value
  normalized growth: 0.0576 (active)
Locus YMR125W, strain sto1, stronger effect = lower value
  normalized growth: 0.0728 (active)
Locus YMR129W, stronger effect = lower value
  normalized growth: 0.0547 (active)
Locus YMR205C, strain PFK2, stronger effect = lower value
  normalized growth: 0.0815 (active)
Locus YMR231W, strain pep5, stronger effect = lower value
  normalized growth: 0.0627 (active)
Locus YNL071W, strain lat1, stronger effect = lower value
  normalized growth: 0.0579 (active)
Locus YNL183C, strain NPR1, stronger effect = lower value
  normalized growth: 0.000686 (active)
Locus YNL209W, strain ssb2, stronger effect = lower value
  normalized growth: 0.0563 (active)
Locus YNL248C, strain rpa49, stronger effect = lower value
  normalized growth: 0.0708 (active)
Locus YNL322C, strain KRE1 (second series), stronger effect = lower value
  normalized growth: 0.062 (active)
Locus YNR049C, strain mso1, stronger effect = lower value
  normalized growth: 0.0527 (active)
Locus YOR001W, strain rrp6, stronger effect = lower value
  normalized growth: 0.065 (active)
Locus YOR070C, strain gyp1, stronger effect = lower value
  normalized growth: 0.0567 (active)
Locus YOR080W, strain dia2, stronger effect = lower value
  normalized growth: 0.1 (active)
Locus YOR083W, strain WHI5, stronger effect = lower value
  normalized growth: 0.0584 (active)
Locus YOR106W, strain vam3, stronger effect = lower value
  normalized growth: 0.0629 (active)
Locus YOR231W, strain MKK1, stronger effect = lower value
  normalized growth: 0.115 (active)
Locus YOR265W, strain rbl2, stronger effect = lower value
  normalized growth: 0.0542 (active)
Locus YOR270C, strain vph1, stronger effect = lower value
  normalized growth: 0.0962 (active)
Locus YOR290C, strain snf2, stronger effect = lower value
  normalized growth: 0.906
Locus YPL051W, strain arl3, stronger effect = lower value
  normalized growth: 0.0583 (active)
Locus YPL078C, strain atp4, stronger effect = lower value
  normalized growth: 0.163 (active)
Locus YPL106C, strain sse1, stronger effect = lower value
  normalized growth: 0.0924 (active)
Locus YPL240C, strain hsp82, stronger effect = lower value
  normalized growth: 0.0548 (active)
Locus YPL256C, strain CLN2, stronger effect = lower value
  normalized growth: 0.128 (active)
